In the library only some 4.2% were active in any assay of this set; here they are far more common.
ALOX12 inh: Primary qHTS assay for inhibitors of human arachidonate 12S-lipoxygenase (ALOX12): Round 2; Polyunsaturated fatty acid lipoxygenase ALOX12 (Homo sapiens), P18054; purified 12hLO, xylenol orange hydroperoxide absorbance; Potency, µM (highest dose often 108 µM), for the others: at the top dose activity change, negative = inhibition, actives largely listed as inhibitors; actives 1.1% (n = 580,000)
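Hydroperoxide product was detected by ferrous iron/xylenol orange as the 573 to 405 nm absorbance ratio. Arachidonic acid at 40 uM (final) was turned over for 30 min at room temperature by 150 nM human 12hLO, pH 7.0 Hepes buffer, after 15 min compound preincubation.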
VDR inh: Inhibitors of the vitamin D receptor (VDR): qHTS. VDR-SRC2-3 peptide fluorescence polarization, 2 h. Potency, µM, for inactives: max response, negative = inhibition, usual class: inhibitors. Vitamin D3 receptor (Homo sapiens), P11473. actives 0.93% (n = 400,000). AID 504847, 2011
Target sequence (P11473 whole entry, looked up): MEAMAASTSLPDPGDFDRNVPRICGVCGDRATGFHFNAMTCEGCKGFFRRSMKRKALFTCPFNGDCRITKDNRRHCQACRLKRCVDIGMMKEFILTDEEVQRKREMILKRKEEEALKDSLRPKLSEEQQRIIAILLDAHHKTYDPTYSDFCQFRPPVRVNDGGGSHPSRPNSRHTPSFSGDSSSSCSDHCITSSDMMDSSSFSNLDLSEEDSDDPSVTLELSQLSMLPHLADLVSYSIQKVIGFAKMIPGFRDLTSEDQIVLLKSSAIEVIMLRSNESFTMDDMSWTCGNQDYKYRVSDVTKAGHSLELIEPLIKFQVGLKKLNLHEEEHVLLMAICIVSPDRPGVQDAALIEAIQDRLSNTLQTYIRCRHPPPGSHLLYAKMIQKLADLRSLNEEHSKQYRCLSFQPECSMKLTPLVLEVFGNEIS
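FP read-out; VDR + SRC2-3 coactivator peptide; 23 nl compound by pintool; 2 h RT incubation; reagents held at 4 deg C, protected from light.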
PLK1 PBD inh: qHTS for Inhibitors of PLK1-PDB (polo-like kinase 1 - polo-box domain): Primary Screen. AID 720504, 2013. Serine/threonine-protein kinase PLK1 (Homo sapiens), P53350. Plk1 PBD binding of FITC phosphopeptide, fluorescence polarization. Potency, µM, inactives show max response, negative = inhibition, actives largely listed as inhibitors. actives 2.8% (n = 360,000); also: series mostly up to about 57 µM; nearly all actives have a fitted effect of over 65% in size
Sfp inh: qHTS Assay for Inhibitors of Bacillus subtilis Sfp phosphopantetheinyl transferase (PPTase) | Biochemical Sfp PPTase activity, qHTS | Potency, µM, for the others: largest response in the series, negative = inhibition, usual class: inhibitors | actives 3.5% (n = 310,000);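 also: the enzyme is Sfp with the accession as filed and its product quenches rhodamine fluorescence; 0% = enzyme reaction without inhibitor and -100% = no enzyme wells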
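Sfp 15 nM + cpd, 15 min RT; start w/ rhodamine-CoA 5 uM, BHQ-2-YbbR 12.5 uM (final); 50 mM Hepes pH 7.6, 10 mM MgCl2, 0.01% NP-40, 0.01% BSA; read 525/598 nm at 0 and 30 min.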
Starred values were filed as active, the others as inactive; i = inactive; ? = inconclusive; · = not tested or not shown; [ ] = another dose, or the depositor's remark. Calls follow the shape of the dose curve; as a rule, active = well fitted curve in the direction sought with a large enough effect; inconclusive = small, poorly fitted or top-dose-only effect, or another doubt; inactive = no such curve, though single readings can be large; an effect the other way counts as inactive or inconclusive. Unless noted, % is scaled to controls: 0 for no effect and ±100 for the full control effect; potency is read from the fitted curve at half-maximal effect.

SMILES | ALOX12 inh | VDR inh | PLK1 PBD inh | Sfp inh
CSCCC(NC(=O)c1ccc(Cl)cc1)C(=O)OCC(=O)Nc1ccc(C#N)cc1 (stereo not given) | 32µM* | -3% | -10% | -10%
COc1ccccc1-c1noc(CCCC(=O)Nc2cccc(C(F)(F)F)c2)n1 | -20% | 5% | · | ·
Cc1cc(C)nc(NC(N)=S)n1 | ? | 2% | -24% | 19%
COC(=O)Cn1c(=O)c(C)nc2ccccc21 | 41% | -18% | 30µM* | 10%
COc1ccc(/C=C/C(=O)c2cccs2)c(OC)c1 | -13% | 11µM* | · | ?
CCOC(=O)CSc1ccc2nnc(-c3cccnc3)n2n1 | 32µM* | -3% | -10% | -15%
O=C1S/C(=C\c2ccc(N3CCOCC3)o2)C(=O)N1Cc1ccc(F)cc1 | · | ? | 36% | 2µM*
Cc1ccc2nc(-c3ccc(NC(=O)CCN4C(=O)c5ccccc5C4=O)cc3)sc2c1 | -8% | -14% | -19% | 79µM*
CCn1c(C)c(P(=O)(N2CCOCC2)N2CCOCC2)c2ccccc21 | -9% | -2% | 3% | 7%
CCCCc1c(C)[nH]c(=S)[nH]c1=O | -9% | 6% | -4% | -5%
O=[N+]([O-])c1cccc(C(=S)N2CCN(c3ccc(F)cc3)CC2)c1 | -11% | -18% | ? | 28µM*
CCc1ccccc1N(C)S(=O)(=O)c1ccc2[nH]cc(C(=O)O)c(=O)c2c1 | 7% | -4% | 1% | 25%
Cc1nc(COC(=O)c2ccc(CO)cc2)cs1 | -7% | 2% | -9% | 17%
CCOc1ccc(C(C)=O)cc1N1C(=O)C2C(C1=O)C1C=CC2C12CC2 (stereo not given) | 7%[57.4 µM] | -6% | -4% | 7%
Cc1oc(=O)c(NC(=O)c2cccc(Cl)c2)cc1C(=O)c1ccccc1 | ? | 40µM* | -16% | 8.9µM*
O=C(C=Cc1cccs1)c1ccc(Cl)s1 | ? | 40µM* | -12% | ·
Cn1c(SCC(=O)Nc2ccc3c(c2)OCO3)nnc1C(F)(F)F | -3% | -9% | -8% | ·
COCCNC(=O)C(C)OC(=O)C1=Cc2ccccc2OC1 (stereo not given) | 4% | -22% | -10% | 12%
CC1CCc2c(nc3ccc4ccccc4c3c2-c2cccc(O)c2)C1 (stereo not given) | 4.5µM* | · | · | ·
Cc1cc(C(=O)NNC(=O)c2ccc(Cl)c(S(N)(=O)=O)c2)c(C)o1 | 3% | -5% | -4% | ·
Cc1cc(=O)n(CC(=O)Nc2ccc(Cl)cc2F)c(N(C)Cc2ccccc2)n1 | 9% | · | · | ·
O=c1[nH][nH]c2c(N=Cc3ccccc3O)ccc(F)c12 | · | ? | 11µM* | 7.9µM*
Cc1ccc(/C=C/C(=O)O)cc1S(=O)(=O)Nc1ccc(C(=O)O)cc1 | 0% | -8% | 27µM* | -9%
Cc1cc(C)n(-c2ccc(F)cc2)c(=O)c1C#N | 2% | 2% | -11% | 20%
CCCC(=O)OC[C@H]1CN(C2CCCC2)S(=O)(=O)c2c(Oc3ccc(F)cc3OC)cccc2O1 | -10% | · | · | ·
SMILES | ALOX12 inh | VDR inh | PLK1 PBD inh | Sfp inh
COc1ccc(S(=O)(=O)NNC(N)=S)cc1 | -1% | 3% | -3% | 28µM*
Cc1ccc2nc(/C(C#N)=C/c3cccc(Br)c3)[nH]c2c1 | ? | -7% | · | ·
S=C(NC(=NCc1ccccc1)c1ccccc1)Nc1ccccc1 | 14µM* | · | · | ·
O=C(CCN1C(=O)/C(=C\C=C\c2ccccc2)SC1=S)Nc1cccc(C(=O)O)c1 | 186% | -3% | 27µM* | -28%
CC(=O)N1c2ccc(S(=O)(=O)N3CCCC(C(=O)N4CCCC(C)C4)C3)cc2CC1C (stereo not given) | 0% | 0% | -17% | 7%
COc1ccccc1Oc1nc2c(C)cccn2c(=O)c1/C=C(\C#N)c1nc2ccccc2[nH]1 | -20% | -11% | · | ·
COc1ccc(NC(=O)c2c(C)oc3ccc(O)c(CN4CCOCC4)c23)cc1 | -6% | 0% | · | ·
COc1cccc(CN(C(=O)COc2ccccc2[N+](=O)[O-])C2CCS(=O)(=O)C2)c1 (stereo not given) | · | -19% | 24µM* | -10%
N#C/C(=C\c1cccc(Oc2ccccc2)c1)C(=O)N1CCOCC1 | 105% | 45µM* | ? | -29%
COc1cc(OC)c(C(=O)N(Cc2ccco2)Cc2cccs2)cc1OC | · | -3% | · | ·
Cn1ncc(Cl)c1C(=O)Nc1nc2ccc(Cl)cc2s1 | -24% | -19% | 17µM* | -24%
O=C(COC(=O)c1ccc(Br)o1)Nc1nc2ccccc2s1 | ? | 14% | -8% | 14%
CC1CCCCN1C(=O)COc1ccccc1F (stereo not given) | -1% | 2% | 27µM* | 20%
COc1ccc(CNC(=O)N2CCc3c(nc(-c4ccc(OC)cc4)[nH]c3=O)C2)cc1 | 25% | · | · | ·
Cc1ccc(-c2nc(CNC(=O)CC3CNCCO3)[nH]c2-c2ccccn2)cc1 (stereo not given) | 76% | · | · | ·
COc1ccc(-c2n[nH]c(=S)n2C2CCCCC2)cc1 | 45µM* | 1% | -7% | 14%
Cn1c(-c2sc3cc(C(F)(F)F)cnc3c2-c2cccnc2)n[nH]c1=S | ? | -13% | 24µM* | -29%
C=CCn1c(-c2ccccc2)n[nH]c1=S | ? | -10% | 8.4µM* | 5µM*
COc1ccc(-c2ccc(C(=O)Nc3cccc(N(C)C)c3)c3occc23)c(C)c1 | -1% | · | -10% | ·
NC(=O)c1[nH]cnc1N | 0% | 12% | 0% | -5%
CC(=O)c1ccc(NC(=O)CN2CCN(c3ccccc3)CC2)cc1 | 11µM* | -9% | -4% | 8%
COc1ccc(CCNS(=O)(=O)c2cc3c4c(c2)CC(=O)N4CCC3)cc1 | 3% | -7% | -10% | 2%
CCCCCCCOC(=O)C[N+](C)(C)CCOC1CC2CCC1(C)C2(C)C (stereo not given) | ? | -28% | -10% | 50µM*
CC(=O)Nc1ccc(S(=O)(=O)NCC(=O)N2CCN(S(=O)(=O)c3cccs3)CC2)cc1 | 3% | -8% | 15µM* | ·
c1cncc(CSc2nnc(-c3cccnc3)n2Cc2ccco2)c1 | -8% | · | · | 16%
COc1ccc(C2C(C(=O)c3ccco3)=C(O)C(=O)N2CC2CCCO2)cc1OC (stereo not given) | ? | 15% | -13% | -1%
